According to PubChem BioAssay (NCATS):
Records with an inconclusive call do not appear. A call without a number means that no potency is given here. The source made the active and inactive calls. Calls follow the shape of the dose curve; as a rule, active = well fitted inhibition curve with a large enough effect; inconclusive = small, poorly fitted or top-dose-only effect; inactive = flat fitted curve, though single readings scatter. Residues, ends and D or L forms follow the SMILES beside them. *: point of attachment. Cbz = O=C(OCc1ccccc1)*

Assay: qHTS for differential inhibitors of proliferation of Plasmodium falciparum line Dd2 (AID 1882); also: nearly all actives have a fitted effect of over 65% in size
Settings: Potency: Plasmodium falciparum Dd2 proliferation inhibition; series mostly up to 28.7 µM
Text: NIH Molecular Libraries Probe Production Network [MLPCN]
NIH National Institute of Allergy and Infectious Diseases [NIAID]
NIH Chemical Genomics Center [NCGC]
Assay Provider: Xinzhuan Su, NIAID
Plasmodium falciparum is a virulent malarial parasite that kills 1-2 million people worldwide each year. Transmitted by mosquitoes, the sporozoite form of the parasite enters the blood stream to infect hepatocytes, where they become merozoites that infect red blood cells (erythrocytes). Within erythrocytes, merozoites begin a […] cycle of growth and division, after which the parasite is released to infect new red blood cells. Gametocytes, which form within erythrocytes as well, circulate in the bloodstream and are ingested by the mosquito, thereby completing the life cycle. To profile malarial isolates for differential chemical responses and to identify inhibitors of malarial growth, an assay that measures P. falciparum growth and replication within erythrocytes was employed. This assay uses a DNA binding fluorescent dye (SYBR Green) to detect parasite DNA following cell lysis. Because mature erythrocytes lack DNA, only Plasmodium-derived DNA is detected. The P. falciparum line Dd2, derived from a malarial isolate from […], was used.
NCGC Assay Protocol Summary:
The SYBR Green viability assay was adapted from a method described previously (Plouffe et al., 2008). For screening 3 ul culture medium was dispensed into 1536 well black clear bottom plates (Aurora Biotechnologies) using a Multidrop Combi (Thermo Fisher Scientific Inc.), 23 nL compounds in DMSO were added by a pin tool (Kalypsys), and 5 ul of erythrocytes infected with P. falciparum line Dd2 (0.3% parasitemia, 2.5% hematocrit final concentration) were added. The plates were incubated at 37 C in a humidified incubator in 5% CO2 for 72 h, and 2 ul lysis buffer (20 mM Tris HCl, 10 mM EDTA, […]% saponin, 1.6% triton X, 10X SYBR Green I supplied as 10,000X […] by Invitrogen) was added to each well. The plates were mixed for 25 sec with gentle shaking and incubated overnight at room temperature in the dark. The following morning, fluorescence intensity at 485(14) nm excitation and 535(25) nm emission wavelengths was measured on an EnVision (Perkin Elmer) plate reader. Plate reads were normalized relative to the control inhibitor (0.29 uM artemisinin) and vehicle (DMSO) wells present on each plate and then corrected by an algorithm using vehicle-only control plates at the beginning and end of the compound plate stack.
Plouffe D, Brinker A, McNamara C, Henson K, Kato N, Kuhen K, Nagle A, Adrian F, Matzen JT, Anderson P, Nam TG, Gray NS, Chatterjee A, Janes J, Yan SF, Trager R, Caldwell JS, Schultz PG, Zhou Y, Winzeler EA. […] Proc Natl Acad Sci U S A. 2008, 105(26), pp 9059-64.
Potency is read from the fitted curve at half-maximal effect.

SMILES	Potency
CCCCS(=N)(=O)CC[C@H](N)C(=O)O (stereo not given in full)	inactive
Nc1ccc(CCNc2ncnc3c2ncn3C2OC(CO)C(O)C2O)cc1 (stereo not given)	inactive
O=C(O)/C=C/c1ccc(O)c(O)c1	inactive
NCCS(=O)O	inactive
CCCCCCCCCC(=O)NC(CN1CCOCC1)[C@H](O)c1ccccc1 (stereo not given in full)	2.24 µM (active)
CC(N)(Cc1ccc(O)cc1)C(=O)O (stereo not given)	inactive
N[C@H]1CONC1=O	inactive
O=C(O)c1ccccc1Nc1ccccc1	inactive
CC(=O)C(C)=O	inactive
CCCCOc1cc(CC2CNC(=O)N2)ccc1OC (stereo not given)	inactive
CC(C)[C@H](NC(=O)OCc1ccccc1)C(=O)N[C@H](C=O)Cc1ccccc1 (Cbz-Val-Phe-aldehyde)	4.47 µM (active)
CCCc1c(-c2ccc(O)cc2)nn(-c2ccc(O)cc2)c1-c1ccc(O)cc1	inactive
N[C@@H](CCCC(=O)O)C(=O)O	inactive
CN1CCN(c2nc3cc(C(F)(F)F)ccc3n3cccc23)CC1	8.91 µM (active)
CNC(=O)c1cc2c(cn1)[nH]c1ccccc12	inactive
NC(=O)CC[C@H](N)C(=O)O	inactive
CCCCCCC/C=C\CCCCCCCCC(=O)O	inactive
O=C(O)c1cccnc1C(=O)O	inactive
Nc1ccc(N2C(=O)c3ccccc3C2=O)c(Cl)c1	inactive
CCC(=O)N1CCN(C(=O)c2ccccc2)CC1	inactive

SMILES	Potency
Cc1nc(N=Nc2ccc(C(=O)O)cc2)c(COP(=O)(O)O)c(C=O)c1O	inactive
Nc1nc2[nH]c(=O)cnc2c(=O)[nH]1	inactive
CCn1c(=O)[nH]c2cc(Cl)c(Cl)cc21	inactive
CN1C2CCC1CC(OC(c1ccccc1)c1ccccc1)C2 (stereo not given)	4.47 µM (active)
CC(N)=O	inactive
NCCCCN=C(N)N	inactive
Cn1c(=O)c2[nH]c(-c3ccc(S(=O)(=O)O)cc3)nc2n(C)c1=O	inactive
c1ccc2nc(C3=NCCN3)ccc2c1	inactive
Cc1nc2c(OCc3ccccc3)cccn2c1CC#N	inactive
C/C(=C\c1ccc(C(=O)O)cc1)c1ccc2c(c1)C(C)(C)CCC2(C)C	inactive
O=C(O)Cc1c[nH]c2ccc(O)cc12	inactive
N#Cc1cc2nc(O)c(O)nc2cc1[N+](=O)[O-]	inactive
CC(=O)O[C@H]1CC2(C)[C@@H](C[C@@H](O)[C@H]3[C@@]4(C)CC[C@@H](O)[C@@H](C)[C@@H]4CC[C@@]32C)C1=C(CCC=C(C)C)C(=O)O (stereo not given in full)	inactive
COc1cc(CC(=O)O)ccc1O	inactive
CCCn1c(=O)c2[nH]c(C3CCCC3)nc2n(CCC)c1=O	inactive
NC(=O)c1ccccc1	inactive
COc1cc(C(O)C(=O)O)ccc1O (stereo not given)	inactive
CCOC(=O)C12CC1/C(=N/O)c1ccccc1O2 (stereo not given)	inactive
CCCCC[C@H](CC(=O)NO)C(=O)N[C@H](C(=O)N1CCC[C@H]1CO)C(C)C	3.55 µM (active)
CC1=C(/C=C/C(C)=C/C=C/C(C)=C\C(=O)O)C(C)(C)CCC1	10 µM (active)
